# Source: PubChem (National Center for Advancing Translational Sciences (NCATS))
# Rows were chosen to be rich in hits. Some 8% of all compounds tested hit in one or more screens of this group.
# Lassa entry inh = Lassa virus entry inhibition; hit rate 1.2% among 300,000; AID 540256; Potency, µM (titrated, usually from 37.9 µM), for inactives: top-dose activity change, negative = inhibition, hits mostly inhibitors; Lassa virus pseudotype entry inhibition, cell reporter; calls by dose curve; tested in HEK293 cells; note: potency is the fitted concentration of half-maximal effect; % is set by controls: 0 for no effect and ±100 for the full control effect; nearly all actives have a fitted effect of over 50% in size
# FMDV antiviral = foot and mouth disease virus antiviral activity. FMDV antiviral cell-based qHTS. Potency, µM (top dose mostly 57.9 µM), for inactives: at the highest dose activity change, negative = inhibition, actives largely listed as inhibitors. hit rate 1.2% among 410,000; calls by dose curve; tested in HEK293T cells; note: read-out not given here; potency is the fitted concentration of half-maximal effect; % is set by controls: 0 for no effect and ±100 for the full control effect; nearly all actives have a fitted effect of over 45% in size
# SARS PLP yeast = blocks SARS-CoV papain-like protease in a yeast assay | S. cerevisiae expressing SARS-CoV PLpro, growth rescue | Potency, µM (highest dose often 32.9 µM), for inactives: top-dose activity, positive = growth rescue, hits mostly activators | hit rate 0.19% among 330,000 | AID 485353; calls by dose curve; note: potency is the fitted concentration of half-maximal effect; 0% is about no effect; nearly all actives have a fitted effect of over 55% in size
# HCMV antiviral = blocks human cytomegalovirus replication; HFF cells, HCMV-luciferase reporter, 72 h; active compounds read low; activity change, negative = inhibition, % at 57.5 µM; hit rate 4.5% among 410,000; AID 1259415; in the data active = activity change below about -60%; inconclusive = no clear call, values can overlap the other calls; inactive = above about -39%; note: % is set by controls: 0 for no effect and ±100 for the full control effect
#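 Human foreskin fibroblasts infected with luciferase-reporter HCMV at MOI 1 PFU/cell, compounds at two doses. Luciferase measured 72 h post infection; normalized to buffer-only basal and Salinomycin (10uM) controls.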
# HCV inhibitor = HCV inhibition; Huh7.5.1 HCVcc-Cre infection, luciferase reporter, 44 h; Potency, µM (top dose mostly 41.8 µM), for the others: at the highest dose activity change, negative = inhibition, actives largely listed as inhibitors; hit rate 3.4% among 340,000; active = well fitted inhibition curve with a large enough effect; inconclusive = small, poorly fitted or top-dose-only effect, or another doubt; inactive = no such curve, though single readings can be large or run the other way; note: potency is the fitted concentration of half-maximal effect; % is set by controls: 0 for no effect and ±100 for the full control effect
#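 Luciferase read-out (15 sec integration) after a 15 min room-temperature substrate step quantifies HCVcc-Cre infection. Cells, 1,000 per well, had compound added 4 h post-plating, then virus at ~0.5 moi, and were cultured 44 h.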
# MARV entry inh = blocks Marburg virus binding to or entry into cells; Marburg virus pseudotyped entry inhibition, cell reporter; Potency, µM (titrated, usually from 37.8 µM), for the others: top-dose activity change, negative = inhibition, usual class: inhibitors; hit rate 1.8% among 300,000; calls by dose curve; tested in HEK293 cells; note: potency is the fitted concentration of half-maximal effect; % is set by controls: 0 for no effect and ±100 for the full control effect
# * = called active by the depositor; u = inconclusive; x = no result shown; [ ] = dose if it differs, or a comment.
SMILES,Lassa entry inh,FMDV antiviral,SARS PLP yeast,HCMV antiviral,HCV inhibitor,MARV entry inh
COc1ccc(-n2sc3ccccc3c2=O)cc1,x,u,x,-102*,x,x
O=C(NC(=S)NCCSc1ccccc1)c1cccnc1,7%,11%,10µM*,-15,-11%,u
CCN(CC)c1ccc(/C=N/NC(=O)c2cccc(S(=O)(=O)N3CCOCC3)c2)cc1,-37%,14µM*,-22%,47,10µM*,8%
O=C(CCCN1C(=O)/C(=C/c2ccccc2Cl)SC1=S)NNC(=O)c1ccncc1,u,0%,-1%,u,-20%,u
COc1cc2ccccc2cc1C(=O)O,18%,-3%,-16%,16,3%,9%
CCCCC1(CCCC)C(=O)NC(=Nc2cccc(C)c2)NC1=O,-2%,-23%,-11%,-61*,u,14%
Cc1cc[n+](CC(=O)c2ccc(NC(=O)c3ccccc3)cc2)cc1,x,-19%,-3%,-37,17%,x
CCN(CC)CCCNC(=O)c1cc(Nc2ccc(OC)cc2OC)nc2ccccc12,x,-17%,1%,51,-27%,x
Cc1nc2cc(NC(=O)[C@@H]3C[C@@H](Sc4ccccn4)CN3Cc3ccccc3)ccc2s1,x,21%,x,x,x,x
CC(=O)N1CCc2c(sc3c2c(=O)n(-c2ccccc2)c(=O)n3CC(=O)Nc2ccccc2C)C1,x,8%,x,14,x,-5%[46.1 µM]
COc1ccc(S(=O)(=O)NCC(c2ccco2)N2CCc3ccccc3C2)cc1 (stereo not given),8%,29%,-2%,-95*,19%,-5%
COc1ccc(/C=N/NC(=O)c2ccc(OC)c(OC)c2)cc1COc1c(F)c(F)c(F)c(F)c1F,1%[46.1 µM],-5%,11%,-5,3.5µM*,1%[46.1 µM]
COc1ccc(CN2CCC(=O)N([C@H](CO)CC(C)C)CC2)cc1OC,x,-9%,-6%,-68*,-9%,x
CN(CC(=O)Nc1cccc(S(=O)(=O)NC2=NCCCCC2)c1)Cc1ccc(C(C)(C)C)cc1,u,-17%,-9%,9,u,u
COc1cccc2cc(C(=O)NCCc3c(C)[nH]c4ccc(F)cc34)c(=O)oc12,12%[46.1 µM],-19%,x,6,x,13%[46.1 µM]
O=C(Nc1ccc(F)cc1)c1oc2ccccc2c1NC(=O)C1CC1,x,-27%,1%,-60*,-6%,x
O=C(Nc1ccc(N2CCOCC2)cc1)Nc1ccc2nc(-c3ccco3)c(-c3ccco3)nc2c1,-28%,0%,2%,-60*,6.3µM*,u
Cc1c(-c2ccccc2)oc2c(C(=O)N3CCN(c4ccc([N+](=O)[O-])cc4)CC3)cccc2c1=O,-1%,-25%,-17%,-61*,-27%,-27%
Cn1nnnc1SCCNCc1cc(Br)ccc1OCc1ccccc1Cl,u,u,x,-69*,x,u
O=[N+]([O-])c1cc(Cl)cc(/C=N\Nc2ccccn2)c1O,u,-29%,-12%,-103*,u,u
Cc1ccc(C)c(N2CCN(C(=O)Nc3ccc4c(c3)N(C)C(=O)CS4)CC2)c1,x,16µM*,-9%,-16,10µM*,x
NC(=O)c1ccccc1OCC(=O)N1CCC(Cc2ccccc2)CC1,x,32µM*,-13%,-68*,8.9µM*,x
CC1CN(C(=O)c2cc(S(=O)(=O)N(C)c3ccc(F)cc3)ccc2Cl)CC(C)O1 (stereo not given),u,-30%,7%,-29,10µM*,u
Cc1ccc(NC(=O)CSc2n[nH]c(-c3ccc(F)cc3)n2)cc1F,-20%[46.1 µM],-28%,x,u,x,x
O=C(N/N=C/c1c(O)n(CCc2ccccc2)c(=O)[nH]c1=O)c1ccncc1,11%,-11%,-9%,-17,17%,4%
O=C(CCl)Nc1cn(-c2ccccc2)nc1-c1ccccc1,4.1µM*,20µM*,-5%,-96*,2.8µM*,16µM*
CCn1c(=O)c([N+](=O)[O-])c(NCCCn2ccnc2)c2ccccc21,12%,-11%,-1%,-65*,5%,3%
COC1(C#C[C@@H]2C=C[C@H](OC(C)=O)[C@@H](COC(C)=O)O2)CCCCC1,u,x,x,x,x,-18%[14.2 µM]
O=c1c2ccccc2ncn1-c1ccc(Cl)cc1Cl,x,-21%,0%,-21,-19%,x
